In PubChem BioAssay AID493026 (Johns Hopkins Ion Channel Center, 2011) one finds activity change, negative = inhibition data, which are given here for 2 compounds.

Among all 1,000 compounds or so, about 150 (15%) were called active.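 Rule for the calls: active = activity change at least 3 SD of negative controls below their mean in both duplicate wells; inactive = the rest.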 The sample as a whole holds a higher share of actives than the screen did.

In this assay the target is Potassium voltage-gated channel subfamily KQT member 1 (Homo sapiens) (UniProt P51787). Put plainly: KCNQ1 thallium flux decrease by hits – cell-based, FluxOR thallium flux, counter-screen for KCNQ2 inhibitor project (AID 493026).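 For activity change, negative = inhibition: peak minus minimum fluorescence over baseline after thallium addition; 0% = vehicle negative control and -100% = blank without thallium stimulus.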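 Note: CHO cells stably transfected with KCNQ1 and depolarized by potassium stimulus.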 Particulars: KCNQ1-expressing cells, FluxOR thallium flux fluorescence, at 10 µM; stronger effect = lower value. For orientation: Counterscreens check selectivity or assay interference.
Sequence of Potassium voltage-gated channel subfamily KQT member 1 (Homo sapiens) (P51787 whole entry, looked up): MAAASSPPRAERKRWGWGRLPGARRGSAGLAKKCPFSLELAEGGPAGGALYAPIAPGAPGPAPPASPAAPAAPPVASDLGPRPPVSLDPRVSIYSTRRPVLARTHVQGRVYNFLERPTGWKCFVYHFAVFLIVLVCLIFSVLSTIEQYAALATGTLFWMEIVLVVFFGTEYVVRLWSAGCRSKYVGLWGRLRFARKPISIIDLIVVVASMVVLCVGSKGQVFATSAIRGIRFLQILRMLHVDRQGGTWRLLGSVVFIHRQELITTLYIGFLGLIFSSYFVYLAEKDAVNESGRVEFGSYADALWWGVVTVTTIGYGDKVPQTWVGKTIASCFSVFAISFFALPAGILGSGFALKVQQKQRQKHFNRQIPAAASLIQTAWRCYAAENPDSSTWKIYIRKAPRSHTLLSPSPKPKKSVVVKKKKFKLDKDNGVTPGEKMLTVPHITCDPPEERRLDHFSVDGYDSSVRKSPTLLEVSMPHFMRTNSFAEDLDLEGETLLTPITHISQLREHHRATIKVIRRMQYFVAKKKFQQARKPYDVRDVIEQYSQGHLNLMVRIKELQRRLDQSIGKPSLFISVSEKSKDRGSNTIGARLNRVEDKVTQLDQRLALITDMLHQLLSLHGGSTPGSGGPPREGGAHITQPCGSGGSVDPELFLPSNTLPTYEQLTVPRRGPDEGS
Take `CN(C)CC1Oc2ccccc2OC1(O)c1ccccc1` (configuration not stated): the activity change, negative = inhibition was -30.5% (active).

Regarding `O=C(NC(c1ccc(Cl)cc1)P(=O)(Oc1ccccc1)Oc1ccccc1)OCc1ccccc1` (configuration not stated), the activity change, negative = inhibition entry is “inactive”.
